# Sampled rows, rich in hits. Any-hit rate of the full collection: about 3.9%.
# CCHF vOTU inh = CCHFV vOTU protease inhibition; AID 651958; 0.55% of 370,000 active; inhibition, % at 11.5 µM; Pep-AMC fluorescence; in the data active = inhibition above about 30%; note: 0% = vehicle wells with enzyme and 100% = no enzyme wells
# Autofluor counter = flagged as autofluorescent in microsphere protease counterscreen; AID 624483; 3.1% of 360,000 active; fluorescence intensity (no concentration beside the values); compound autofluorescence counterscreen, microsphere flow cytometry; stronger effect = higher value; in the data active = fluorescence intensity above about 16000; inconclusive = no clear call, values can overlap the other calls
# SARS 3CLpro inh = SARS-CoV 3CLpro protease inhibition; P0C6X7; recombinant SARS-CoV 3CLpro, quenched FRET peptide cleavage; inhibition, % at 6 µM; 0.14% of 290,000 active; in the data active = inhibition above about 12%
# Anthrax LF prot = inhibitors of Bacillus anthracis lethal factor protease | P15917 | multiplex microsphere protease cleavage assay, LF | inhibition, % at 10 µM | 0.12% of 360,000 active | AID 588501; note: plate controls were buffer without enzyme for full effect and enzyme alone for no effect
# BoNT-F LC inh = BoNT F light chain protease inhibition | Multiplex microsphere protease cleavage assay, flow cytometry | inhibition, % at 10 µM | 0.22% of 360,000 active; in the data active = inhibition above about 35%, passing the limit was not always enough; inconclusive = no clear call, values can overlap the other calls; note: plate controls were buffer without enzyme for full effect and enzyme alone for no effect
# BoNT-A LC inh2 = inhibitors of Botulinum neurotoxin A light chain protease; multiplex microsphere protease substrate cleavage, flow cytometry; inhibition, % at 10 µM; 0.17% of 360,000 active; note: plate controls were buffer without enzyme for full effect and enzyme alone for no effect
# * = called active by the depositor; u = inconclusive; x = no result shown. Cut-off read from the data, not from the text of the source, unless noted: active = inhibition above about 30%; inconclusive = no clear call, values can overlap the other calls; inactive = below that.
SMILES,CCHF vOTU inh,Autofluor counter,SARS 3CLpro inh,Anthrax LF prot,BoNT-F LC inh,BoNT-A LC inh2
CCc1nnc(NC(=O)c2ccc(-c3cc(C(F)(F)F)ccc3Cl)o2)s1,-10,11257,1,-3,-9,-1
Cn1c(SCc2nc3ccccc3c(=O)[nH]2)nc2ccccc21,-13,5170,3,2,-8,-1
CCOC(=O)C1CCCCN1C(=O)CCc1c(C)nc2ncnn2c1C (stereo unspecified),0,21476*,0,2,-5,-5
CC(=O)CC[C@@H]1CC[C@]2(CCCN(S(=O)(=O)C3CCCCC3)C2)O1,-1,x,x,x,x,x
Cc1c(Br)cc(-c2nnco2)cc1Br,-6,23447*,-3,-2,-2,0
CCCN(CCC)S(=O)(=O)c1ccc(C(=O)N2CCCc3ccccc32)cc1,7,22837*,10,-2,0,0
C=CCN1C(=O)[C@@H](CC(=O)NCCC(C)C)[C@]2(C(=O)OCC)CCCCC/C=C/12,2,x,x,x,x,x
CC(C)(C)OC(=O)NC(CCCCNC=O)C(=O)O (stereo unspecified),18,23419*,-11,-2,2,0
COc1ccc(/C=N/N2CCN(c3ccccc3OC)CC2)cc1Br,0,2971,-5,24,u,1
CCOC(=O)C1CCN(C(=O)CSCc2nc(-c3ccc(OCC)cc3)oc2C)CC1,1,2751,5,1,7,0
COc1ccc(Cn2cc(CN3[C@@H](CC(C)C)COc4ccc(Cl)cc4S3(=O)=O)nn2)cc1,-9,x,x,x,x,x
CCc1cc2c(=O)c(-c3nc4ccccc4n3C)c(C(C)C)oc2c(CN2CCN(C)CC2)c1O,-8,20753*,-1,-3,-9,-4
COc1ccc(Cn2cc(CN3[C@H](CC(C)C)COc4cc(Br)ccc4S3(=O)=O)nn2)cc1,2,x,x,x,x,x
CCOC(=O)c1ccc(NC(=O)Cn2cccc2)cc1,x,22123*,-5,-10,0,2
CC(=O)OC(C(=O)NC1CCCCC1)c1ccc(C)cc1 (stereo unspecified),9,3626,-7,0,0,0
CCOC(=O)c1[nH]c(C)c(C(=O)N2CCN(c3cccc(Cl)c3)CC2)c1C,-14,19964*,-2,0,1,2
Cc1nc2ncnn2c(C)c1CCC(=O)NCc1ccccc1,0,20501*,-7,-1,-5,-2
CCCCCCCCN1CN2Cc3cc(OC)ccc3C2CS1(=O)=O (stereo unspecified),15,x,x,x,x,x
CCc1sc(C(=O)N2CCN(S(C)(=O)=O)CC2)cc1Br,x,23583*,4,0,0,-2
Cc1ccc(S(=O)(=O)N(C)c2ccc(C(=O)NCCc3ccccc3)cc2)cc1,12,4904,-2,0,9,2
O=C(NCC1CCCO1)C(C(=O)c1ccc(F)cc1)n1ccccc1=O (stereo unspecified),8,21506*,-1,-1,3,1
O=S(=O)(c1ccc(C(F)(F)F)cc1)N1CCCc2nc(-c3ccccc3)ccc21,-1,x,x,x,x,x
COc1cnc(-c2ccccn2)nc1Oc1ccc(Cl)cc1,-3,16340*,6,2,2,0
O=c1cc(-c2ccc(O)c(O)c2)oc2cc(O)cc(O)c12,13,3569,x,-6,-8,0
COC(=O)c1c(NC(=O)CC2SCC(C(=O)OC)NC2=O)sc2c1CCCC2 (stereo unspecified),-2,24791*,3,-1,-5,-3
SMILES,CCHF vOTU inh,Autofluor counter,SARS 3CLpro inh,Anthrax LF prot,BoNT-F LC inh,BoNT-A LC inh2
CC(C)[C@H](NC(=O)NCCc1ccc(Cl)cc1)C(=O)O,-9,17382*,0,-3,-8,u
COc1ccc(S(=O)(=O)Cc2ccc(C(=O)N3CCC4(CC3)OCCO4)o2)cc1,-1,19527*,-3,-4,0,1
Cc1snc(SCC(=O)N/N=C(\N)COc2cccc(C(F)(F)F)c2)c1C#N,-1,20365*,-6,1,-1,u
CC(=O)NS(=O)(=O)c1ccc(NC(=O)NC2CCCCC2)cc1,-1,23046*,3,-2,-4,0
CC(=O)C1=C(C)N(Cc2ccc(F)cc2)C(=S)NC1c1cccc(Br)c1 (stereo unspecified),11,x,x,x,x,x
COc1ccc(-n2c(O)c(C=Nc3ccccc3)c3ccccc3c2=O)cc1,-4,3597,-1,-8,-5,-1
O=C(CSCc1ccccc1)NC1CCSC1=O (stereo unspecified),5,23850*,0,-1,-3,-2
CCOC(=O)N1CCN(C(=O)CSc2ccc3nnc(-c4ccncc4)n3n2)CC1,17,3148,3,-6,0,0
NC(=O)CSc1nnc([C@@H](N)Cc2c[nH]c3ccccc23)o1,1,10169,-7,5,-1,-1
COc1ccccc1CCn1cnc(-c2cccc(F)c2)c1CC(C)C,22,x,x,x,x,x
Cc1cccc(NC(=O)CCSc2nncn2C)c1,-5,22260*,2,-1,4,2
CCOC(=O)/C=C1\CN(Cc2cc(OC)c(OC)c(OC)c2)S(=O)(=O)c2ccccc21,5,2907,-1,3,-2,0
O=C(CN(Cc1cccs1)C(=O)CN1C(=O)COc2ccccc21)NCc1ccco1,3,19004*,-2,-6,7,7
COc1ccc(F)cc1S(=O)(=O)NC1CCCC1,x,20620*,-6,0,-2,-2
CCOC(=O)C1CCCN(CC(=O)Nc2cc(C)cc(C)c2)C1 (stereo unspecified),-11,3990,-5,1,1,0
COC(=O)c1cc(OC)c(OC)cc1NC(=O)C1CCC(=O)N1S(=O)(=O)c1ccc(C)cc1 (stereo unspecified),-5,9381,-10,0,-2,0
O=C(COc1ccc2ccccc2c1Br)N1CCN(c2ccccn2)CC1,0,21691*,-6,-1,1,2
Cc1ccc(NC(=O)C2SC(=Nc3ccccc3)C(C(=O)Nc3ccc(Cl)cc3)=C2N)cc1 (stereo unspecified),x,4349,1,3,2,1
COC(=O)C1=C(C)n2nnnc2NC1c1cc2ccccc2o1 (stereo unspecified),2,17991*,0,-7,9,u
Cn1cccc1Cc1nnc(SCC(=O)Nc2nccs2)n1CCc1ccccc1,8,5881,4,-8,3,-1
Cc1cccc(-c2cccc3c4c([nH]c23)[C@@H]2C[C@H](N(C)C(=O)c3cccc(Cl)c3)[C@H]([C@H](C)O)CN2CC4)c1,4,x,x,x,x,x
COc1ccc(OC)c(CN2C(=O)CCCCC2(C)c2nnnn2C2CCCC2)c1 (stereo unspecified),-1,x,x,x,x,x
CNC(=O)CSc1nnc(-c2ccncc2)n1Cc1ccccc1,-4,16183*,0,-2,1,0
CCOC(=O)c1cnn(CCOC(=O)c2cccs2)c1NC(=O)c1cccs1,-10,22411*,-3,0,3,1
COC(=O)c1cc2c(c3c4cc(OC)ccc4n(S(=O)(=O)c4ccc(OC)cc4)c13)C(=O)N(Cc1ccc(N(C)C)cc1)C2,8,x,x,x,x,x
CCOC(=O)[C@]12CCCC=C1N(CCCOC)C(=O)[C@@H]2CC(=O)NCCCCc1ccccc1,1,x,x,x,x,x
COCCn1c(C)cc(C(=O)COC(=O)CCc2ccc(S(=O)(=O)N3CCOCC3)cc2)c1C,10,22125*,2,-3,-2,u

# Assay outcomes as filed in PubChem BioAssay.
